Measured values published in PubChem BioAssay (EPA / NIEHS).
Some compounds were tested as several samples or in several runs, with calls that do not always agree. Activity calls are given as the source filed them. The calls were made as follows: active = hit-call score of the fitted dose curve at least 0.9, where 1 is the maximum; inactive = score below 0.9.

Columns and labels:
[1] = read-out: Interleukin-8 (IL8), CXCL8 (gene 3576); assay: BSK_MyoF_IL8: BioMAP Diversity Plus: MyoF Assay for Interleukin-8 (IL8) Biomarker Activity (AID 2284261); details: primary human lung fibroblasts
In short: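 IL-8 levels were measured by ELISA in human lung fibroblasts harvested 24 h after compound addition. Responses were analysed as gain of signal over the DMSO baseline.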

[2] = read-out: Decorin, DCN (gene 1634); assay: BSK_MyoF_Decorin: BioMAP Diversity Plus: MyoF Assay for Decorin Biomarker Activity (AID 2284265); details: primary human lung fibroblasts
In short: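 Compound is added to lung fibroblast cultures; cells incubate 24 h; decorin is then measured by ELISA; the response is analysed upward against DMSO controls.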

[3] = BSK_MyoF_SRB: Viability Assessment in the BioMAP Diversity Plus: MyoF Assay (AID 2284267); details: primary human lung fibroblasts;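 also: total protein by SRB absorbance in parallel cultures as cytotoxicity measure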
In short: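 Human lung fibroblasts, 24 h after chemical dosing; total protein measured by 0.1% sulforhodamine B staining after 10% TCA fixation, read at 560 nm, fitted relative to DMSO baseline.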

[4] = read-out: Matrix Metallopeptidase 1 (MMP1), MMP1 (gene 4312); assay: BSK_MyoF_MMP1: BioMAP Diversity Plus: MyoF Assay for Matrix Metallopeptidase 1 (MMP1) Biomarker Activity (AID 2284268); details: primary human lung fibroblasts
In short: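 Lung fibroblast cultures were dosed with test chemicals and, after 24 h, MMP1 levels were measured by ELISA; responses were referenced to DMSO and analysed for increases.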

[5] = read-out: TIMP metallopeptidase inhibitor 1 (TIMP1), TIMP1 (gene 7076); assay: BSK_MyoF_TIMP1: BioMAP Diversity Plus: MyoF Assay for TIMP metallopeptidase inhibitor 1 (TIMP1) Biomarker Activity (AID 2284269); details: primary human lung fibroblasts
In short: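 ELISA read-out of TIMP-1 from primary human lung fibroblast cultures 24 h after compound dosing; gain of signal relative to DMSO vehicle baseline defines activity.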

[6] = read-out: CD90, THY1 (gene 7070); assay: BSK_BF4T_CD90: BioMAP Diversity Plus: BF4T Assay for CD90 Biomarker Activity (AID 2284262); details: primary human bronchial epithelial cells with fibroblasts
In short: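 Co-culture of human bronchial epithelial cells and dermal fibroblasts, 24 h compound exposure. Cell-surface CD90 measured by ELISA relative to DMSO; parallel SRB total-protein staining for cytotoxicity.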

[7] = read-out: Interleukin-8 (IL8), CXCL8 (gene 3576); assay: BSK_BF4T_IL8: BioMAP Diversity Plus: BF4T Assay for Interleukin-8 (IL8) Biomarker Activity (AID 2284263); details: primary human bronchial epithelial cells with fibroblasts
In short: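 Human bronchial epithelial cells with dermal fibroblasts co-culture; IL-8 measured by ELISA 24 hours after dosing, fitted vs DMSO. Cytotoxicity tracked in parallel cultures by SRB total-protein staining.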

[8] = read-out: Interleukin-1 alpha (IL1a), IL1A (gene 3552); assay: BSK_BF4T_IL1a: BioMAP Diversity Plus: BF4T Assay for Interleukin-1 alpha (IL1a) Biomarker Activity (AID 2284264); details: primary human bronchial epithelial cells with fibroblasts
In short: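 Human bronchial epithelial cells co-cultured with dermal fibroblasts, dosed and read at 24 h. Secreted/surface IL-1α quantified by ELISA; gain-of-signal fitted relative to DMSO baseline. Parallel SRB total-protein staining tracked cytotoxicity.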

[9] = read-out: KRT18 (gene 3875); assay: BSK_BF4T_Keratin818: BioMAP Diversity Plus: BF4T Assay for Keratin 818 Biomarker Activity (AID 2284266); details: primary human bronchial epithelial cells with fibroblasts
In short: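 Co-culture of human bronchial epithelial cells and dermal fibroblasts, chemical exposure 24 h. Keratin 8/18 measured by ELISA; positive-direction fit vs DMSO. SRB total protein run in parallel cultures for cytotoxicity.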

[10] = read-out: Matrix Metallopeptidase 1 (MMP1), MMP1 (gene 4312); assay: BSK_BF4T_MMP1: BioMAP Diversity Plus: BF4T Assay for Matrix Metallopeptidase 1 (MMP1) Biomarker Activity (AID 2284270); details: primary human bronchial epithelial cells with fibroblasts
In short: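 Co-culture of human bronchial epithelial cells and dermal fibroblasts; MMP-1 levels measured by ELISA 24 hours after chemical dosing, relative to DMSO. Cytotoxicity checked in parallel cultures by SRB total-protein staining.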

[11] = read-out: Matrix Metallopeptidase 3 (MMP3), MMP3 (gene 4314); assay: BSK_BF4T_MMP3: BioMAP Diversity Plus: BF4T Assay for Matrix Metallopeptidase 3 (MMP3) Biomarker Activity (AID 2284271); details: primary human bronchial epithelial cells with fibroblasts
In short: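 Co-culture of human bronchial epithelial cells and dermal fibroblasts dosed 24 h; MMP-3 measured by ELISA, positive-direction fit versus DMSO. Cytotoxicity tracked by SRB total-protein staining (560 nm) in parallel cultures.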

[12] = read-out: Tissue plasminogen activator (tPA), PLAT (gene 5327); assay: BSK_BF4T_tPA: BioMAP Diversity Plus: BF4T Assay for Tissue plasminogen activator (tPA) Biomarker Activity (AID 2284272); details: primary human bronchial epithelial cells with fibroblasts
In short: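 tPA level quantified by ELISA at 24 h post-treatment in bronchial epithelial/dermal fibroblast co-cultures, gain of signal scored against DMSO baseline. Parallel cultures stained with 0.1% SRB (560 nm) to flag overt cytotoxicity.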

[13] = read-out: Plasminogen Activator Inhibitor-1 (PAI1), SERPINE1 (gene 5054); assay: BSK_BF4T_PAI1: BioMAP Diversity Plus: BF4T Assay for Plasminogen Activator Inhibitor-1 (PAI1) Biomarker Activity (AID 2284273); details: primary human bronchial epithelial cells with fibroblasts
In short: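 Co-culture of human bronchial epithelial cells and dermal fibroblasts exposed to compound for 24 h. PAI-1 measured by ELISA; activity fitted in positive direction versus DMSO. Parallel SRB staining assessed overt cytotoxicity.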

[14] = BSK_BF4T_SRB: Viability Assessment in the BioMAP Diversity Plus: BF4T Assay (AID 2284274); details: primary human bronchial epithelial cells with fibroblasts
In short: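 Co-culture of human bronchial epithelial cells and dermal fibroblasts (BioMAP BF4T) exposed 24 h. Total protein by sulforhodamine B staining (0.1% SRB after 10% TCA fixation, 560 nm) in parallel cultures; fitted vs DMSO.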

[15] = read-out: urokinase Plasminogen Activator (uPA), PLAU (gene 5328); assay: BSK_BF4T_uPA: BioMAP Diversity Plus: BF4T Assay for urokinase Plasminogen Activator (uPA) Biomarker Activity (AID 2284275); details: primary human bronchial epithelial cells with fibroblasts
In short: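 Co-culture of human bronchial epithelial cells and dermal fibroblasts; uPA quantified by ELISA 24 hours after dosing, fitted relative to DMSO. Parallel SRB total-protein staining assessed overt cytotoxicity.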

[16] = read-out: Matrix Metallopeptidase 9 (MMP9), MMP9 (gene 4318); assay: BSK_BF4T_MMP9: BioMAP Diversity Plus: BF4T Assay for Matrix Metallopeptidase 9 (MMP9) Biomarker Activity (AID 2284276); details: primary human bronchial epithelial cells with fibroblasts
In short: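 Co-culture of human bronchial epithelial cells and dermal fibroblasts dosed for 24 h; MMP-9 quantified by ELISA and fitted upward versus DMSO. Cytotoxicity monitored in parallel cultures by SRB total-protein staining at the biomarker time point.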

[17] = read-out: Interleukin-8 (IL8), CXCL8 (gene 3576); assay: BSK_IMphg_IL8: BioMAP Diversity Plus: IMphg Assay for Interleukin-8 (IL8) Biomarker Activity (AID 2284277); details: primary human endothelial cells with macrophages
In short: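 Co-culture of human venular endothelial cells and macrophages exposed to chemicals for 24 h; IL-8 quantified by ELISA and compared against the DMSO baseline, with SRB total-protein staining in parallel cultures for cytotoxicity.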

[18] = read-out: Intercellular Adhesion Molecule 1 (ICAM1), ICAM1 (gene 3383); assay: BSK_BE3C_ICAM1: BioMAP Diversity Plus: BE3C Assay for Intercellular Adhesion Molecule 1 (ICAM1) Biomarker Activity (AID 2284278); details: primary human bronchial epithelial cells;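 also: cell-surface ICAM-1 protein level quantified by ELISA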
In short: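 Primary human bronchial epithelial cells in BE3C system, 24 h after chemical dosing; cell-surface ICAM-1 measured by ELISA relative to DMSO. Parallel SRB staining (0.1% SRB after 10% TCA fixation, read at 560 nm) assessed cytotoxicity.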

[19] = read-out: Interferon-inducible T-cell alpha chemoattractant (ITAC), CXCL11 (gene 6373); assay: BSK_BE3C_ITAC: BioMAP Diversity Plus: BE3C Assay for Interferon-inducible T-cell alpha chemoattractant (ITAC) Biomarker Activity (AID 2284279); details: primary human bronchial epithelial cells
In short: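 ELISA read-out of I-TAC after 24 h chemical dosing of human lung primary bronchial epithelial cells; gain-of-signal fit vs DMSO baseline. Parallel SRB total-protein staining (0.1% SRB, 10% TCA fixation, 560 nm) assessed cytotoxicity.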

[20] = read-out: Interleukin-8 (IL8), CXCL8 (gene 3576); assay: BSK_BE3C_IL8: BioMAP Diversity Plus: BE3C Assay for Interleukin-8 (IL8) Biomarker Activity (AID 2284280); details: primary human bronchial epithelial cells
In short: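 IL-8 signal gain, normalised to DMSO vehicle, was scored after a 24 h chemical exposure of primary human bronchial epithelial cells, with detection by ELISA.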

Measured: AC50

COP(=S)(OC)Oc1ccc(S(=O)(=O)N(C)C)cc1
inactive: [1] | [2] | [3] | [4] | [5]

O=C(O)C(F)(F)C(F)(F)C(F)(F)C(F)(F)C(F)(F)C(F)(F)F
inactive: [1] | [6] | [7] | [8] | [2] | [9] | [3] | [4] | [5] | [10] | [11] | [12] | [13] | [14] | [15] | [16] | [17] | [18] | [19] | [20]
active: [16] 24.6 µM | [17] 40.5 µM

O=C(OC1CCCCC1)c1ccccc1C(=O)OC1CCCCC1
active: [1] 5.72 µM | [3] 13.3 µM | [4] 5.69 µM | [5] 25.7 µM
inactive: [2]

CCCCCCCCC(=O)NCc1ccc(O)c(OC)c1
inactive: [1] | [2] | [3] | [4] | [5]

Nc1cccc2ccccc12
active: [1] 11.4 µM | [4] 20 µM
inactive: [2] | [3] | [5]

CCOP(=S)(OCC)SCCS(=O)(=O)CC
inactive: [1] | [2] | [3] | [4] | [5]

COC(=O)c1sccc1S(=O)(=O)NC(=O)Nc1nc(C)nc(OC)n1
inactive: [1] | [2] | [3] | [4] | [5]

O=[N+]([O-])c1ccc2c3c(cccc13)CC2
active: [4] 20 µM
inactive: [1] | [2] | [3] | [5]

COP(=S)(OC)Oc1ccc(Sc2ccc(OP(=S)(OC)OC)cc2)cc1
inactive: [2] | [3] | [5]
active: [1] 20 µM | [4] 7.48 µM

CC1(C)Cc2cccc(O)c2O1
inactive: [1] | [2] | [3] | [4] | [5]

CCCCC(CC)CO[N+](=O)[O-] (stereo not given)
inactive: [1] | [2] | [3] | [5]
active: [4] 31.6 µM

ClC1=C(Cl)[C@]2(Cl)[C@H]3[C@H]([C@H]4C=C[C@H]3C4)[C@@]1(Cl)C2(Cl)Cl
inactive: [2] | [3] | [5]
active: [1] 2.92 µM | [4] 20 µM

CCNc1nc(NC(C)(C)C)nc(SC)n1
active: [4] 31.5 µM
inactive: [1] | [2] | [3] | [5]

CCOC(=O)/C=C(C)/C=C/C[C@@H](C)CCCC(C)C
active: [2] 20 µM | [3] 30.1 µM | [4] 20 µM | [5] 29.8 µM
inactive: [1]

CCOP(=S)(OCC)Oc1ccc(S(C)=O)cc1 (stereo not given)
inactive: [1] | [2] | [3] | [4] | [5]

COC[C@H](C)N(C(=O)CCl)c1c(C)csc1C
inactive: [1] | [2] | [3] | [4] | [5]

CC(=O)OC(c1ccccc1)C(Cl)(Cl)Cl (stereo not given)
inactive: [18] | [19] | [20]

COP(=S)(OC)Oc1cc(Cl)c(Cl)cc1Cl
inactive: [2] | [3] | [5]
active: [1] 4.59 µM | [4] 20 µM

CC(=O)C(Cl)C(=O)N(C)C (stereo not given)
inactive: [1] | [2] | [3] | [4] | [5]

CC(C)c1ccc(CO)cc1
inactive: [1] | [2] | [3] | [4] | [5]
